Screens deposited in PubChem by National Center for Advancing Translational Sciences (NCATS).
Shown are actives, neighbours in structure and some others; about 2.4% of the full set was active somewhere.
Cruzain noTriton: cruzain (T. cruzi) inhibition without detergent; purified cruzain, Z-FR-AMC fluorescence, no detergent; Potency, µM, most hits filed as inhibitors; P25779; 200,000 compounds, 2.3% hits; also: nearly all actives have a fitted effect of over 40% in size
Target sequence (P25779 123-467 limits assumed): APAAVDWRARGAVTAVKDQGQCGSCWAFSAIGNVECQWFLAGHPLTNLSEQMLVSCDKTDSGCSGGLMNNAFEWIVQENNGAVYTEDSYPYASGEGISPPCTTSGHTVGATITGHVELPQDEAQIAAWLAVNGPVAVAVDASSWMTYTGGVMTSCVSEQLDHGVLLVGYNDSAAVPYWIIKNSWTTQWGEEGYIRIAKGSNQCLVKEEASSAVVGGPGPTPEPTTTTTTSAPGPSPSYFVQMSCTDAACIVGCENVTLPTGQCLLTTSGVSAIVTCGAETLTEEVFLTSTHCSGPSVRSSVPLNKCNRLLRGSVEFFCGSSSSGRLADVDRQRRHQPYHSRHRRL
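Detergent-free condition (0.00005% Triton X-100) in acetate buffer pH 5.5 with DTT. 1.5 nM enzyme and compound were pre-mixed 15 min, then 2 uM Z-FR-AMC substrate added; reaction progress from fluorescence change between first and third reads (60 s).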
Cruzain inh Det: blocks cruzain activity in presence of Triton detergent; P25779; Potency, µM, usual class: inhibitors; 200,000 compounds, 0.43% hits; AID 1478; purified cruzain, Z-FR-AMC fluorescence, 0.01% Triton; also: nearly all actives have a fitted effect of over 40% in size
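Steps: dispense cruzain (1.5 nM final) in acetate buffer pH 5.5 with DTT and 0.01% Triton X-100; pin-transfer compounds; incubate 15 min RT; add Z-FR-AMC (2 uM final); read fluorescence every 30 s, using the 60 s intensity change.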
Numbers stand for hits; i = inactive; ? = inconclusive. Calls follow the shape of the dose curve; as a rule, active = well fitted curve in the direction sought with a large enough effect; inconclusive = small, poorly fitted or top-dose-only effect, or another doubt; inactive = no such curve, though single readings can be large; an effect the other way counts as inactive or inconclusive.

SMILES	Cruzain noTriton	Cruzain inh Det
Cc1ccc(C(=O)COC(=O)c2cc(-c3ccccc3)nc3ccccc23)cc1C	i	i
Cc1ccc(-c2nc3sccn3c2Nc2ccccc2C)cc1	25.1µM	i
COc1cccc(-c2nc(-c3ccccc3)no2)c1	i	i
COc1ccccc1/C=C/C=C1N=C(/C=C/c2ccc(Cl)cc2)OC/1=O	15.8µM	i
Cc1cccc(C(=O)Nc2nnc(SCc3cc(=O)n4cccc(C)c4n3)s2)c1	i	i
CC(C)NC(=O)C1CCN(C(=O)N2CC(C)Oc3ccccc32)CC1 (stereo unspecified)	i	i
CCOc1ccc(NC(=O)c2cnc3sc(N4CCOCC4)nn3c2=O)cc1	i	i
Cc1cccc(C(=O)Nc2cc(-c3ccccc3F)nn2-c2ccccc2)c1	i	i
CC1Cc2ccccc2N1Cc1nc2scc(-c3cccs3)c2c(=O)[nH]1 (stereo unspecified)	16µM	i
O=C(CSc1ncc2c(n1)-c1ccccc1N(Cc1ccc(F)cc1)S2(=O)=O)c1ccc(Br)cc1	?	i
O=C1c2ccccc2-c2ccc(N(Cc3ccc(Br)cc3)Cc3ccc(Br)cc3)cc21	i	i
Cc1ccc(-c2csc3nnc(SCC(=O)N4CCN(Cc5ccccc5)CC4)n23)cc1	20µM	i
O=C(CSc1ncnc2scc(-c3ccc(F)cc3)c12)c1ccc2c(c1)OCCO2	?	i
O=C(CCN1C(=O)c2ccccc2C1=O)Nc1ccc(-c2nc3ccccc3s2)cc1	25.1µM	i
O=C1N/C(=C/c2cccn2-c2ccccc2)C(=O)N1Cc1ccc(F)cc1	13µM	i
C=CC(=O)OCCOCCOC(=O)C=C	i	i
O=C(CSCc1nc2ccccc2[nH]1)Nc1ccc2ccccc2c1	?	i
Cc1ccc(S(=O)(=O)/C(=C/Cl)NC(=O)c2ccccc2)cc1	25.1µM	22.4µM
Cc1ccc(C(=O)Nc2ccc3oc(-c4ccccc4C)nc3c2)cc1	i	i
CCOc1cc(/C=N\NC(=O)Cn2nc([N+](=O)[O-])cc2C)ccc1OCc1cccc2ccccc12	13µM	i
O=C(Nc1nnc(COc2ccc(F)cc2)s1)c1cccs1	25µM	i
OCC1OC([S-])[C@H](O)C(O)C1O.[Au+] (stereo partly specified)	i	i
CC1=C(C(=O)Nc2ccc(C)cc2C)C(c2cc(Br)ccc2F)n2ncc(C(=O)Nc3ccc(C)cc3)c2N1 (stereo unspecified)	i	i
COc1ccc(NC(=O)CSc2nc(-c3cccs3)cc(C(F)(F)F)n2)cc1OC	i	i
Cc1ccc(NC2=CC(c3ccccc3F)N(c3ccc(C)cc3)C2=O)cc1 (stereo unspecified)	?	i
SMILES	Cruzain noTriton	Cruzain inh Det
[O-]/C(=C(\C(=S)Nc1cccc2ccccc12)[n+]1ccccc1)c1ccc(Cl)s1	7.9µM	i
Cc1cccc(N2CCN(C(=O)Cn3ncc4c3-c3cc(C)ccc3OC4)CC2C)c1 (stereo unspecified)	?	i
CC(NC(=O)/C(C#N)=C1\N=C(NC(=O)c2cccs2)c2ccccc21)c1ccccc1 (stereo unspecified)	16µM	i
COc1cc2c(cc1NC(=O)c1ccc(C)c([N+](=O)[O-])c1)oc1ccccc12	25µM	i
Cc1cccc(N2CCN(c3cc(C)nc4c(-c5ccc(Cl)cc5)c(C)nn34)CC2C)c1 (stereo unspecified)	i	i
CCOc1ccc(/C=C/C(=O)Nc2ccc(C(N)=O)cc2)cc1OC	i	i
COc1ccc(-n2cc(C(=O)NC(C)c3ccccc3)c3ccccc3c2=O)cc1 (stereo unspecified)	i	i
N#C/C(=C\C1=C(N2CCOCC2)C(=C/c2cccc([N+](=O)[O-])c2)/CC1)C(=O)Nc1ccccc1F	12.6µM	i
COc1ccc(-c2noc(-c3ccc(NCc4ccc(C)cc4)c([N+](=O)[O-])c3)n2)cc1OC	i	i
COc1cc(NC(=O)C2CCN(S(=O)(=O)c3ccc4c(c3)oc(=O)n4C)CC2)cc(OC)c1	?	i
O=[N+]([O-])c1cccc(-c2nc(-c3cccs3)c(-c3cccs3)[nH]2)c1	?	i
Cc1nn(-c2ccccc2)c(C)c1/C=N/NC(=O)CSc1nnc(SCc2cccc3ccccc23)s1	4µM	i
Cc1cccc(OCc2nnc(NC(=O)c3cccs3)s2)c1	13µM	i
O=C(c1ccc2c(c1)N(Cc1ccc(Cl)cc1)C(=O)c1ccccc1S2(=O)=O)N1CCC(Cc2ccccc2)CC1	12.6µM	i
CCCS(=O)(=O)c1ncc(Cl)c(C(=O)N(Cc2ccccc2)Cc2ccco2)n1	i	i
Cc1ccc(NC(=[OH+])c2cc3ccccc3cc2O)c(C)c1.Cc1ccc(NC(=[OH+])c2cc3ccccc3cc2O)c(C)c1.[Ni]	i	i
O=S(=O)(Nc1ccc2oc3c(c2c1)CCCC3)c1cc(Cl)ccc1Cl	32µM	i
OCCCNC(=S)Nc1ccc2nc(-c3ccccn3)c(-c3ccccn3)nc2c1	i	i
COC(=O)c1oc2ccc(Br)cc2c1NC(=O)c1ccccc1	13µM	i
COc1ccc(S(=O)(=O)Nc2ccc3oc4c(c3c2)CCCC4)cc1	?	i
Cn1cnc(S(=O)(=O)N2CCC(C(=O)Nc3ccc(Cl)c(C(F)(F)F)c3)CC2)c1	i	i
O=C(Cn1c(=O)n(Cc2ccco2)c(=O)c2ccccc21)Nc1cccc(F)c1	i	i
Cc1ccc(CNC(=O)C2CCN(C(=O)c3cnn(-c4ccccc4)c3-n3cccc3)CC2)cc1	?	i
CCOC(=O)N/N=C/c1ccc(N2CCOCC2)s1	i	i
CCN1CCN(C(=S)c2ccc(Br)cc2)CC1	i	i
SMILES	Cruzain noTriton	Cruzain inh Det
CCc1ccc(NC(=O)CSc2nc(=O)n(Cc3ccncc3)c3c2CCC3)cc1	i	i
COc1ccc2c(c1)NC(c1ccc(F)cc1)=NC(c1ccc(F)cc1)=N2	?	i
O=C(NC1CCCC1)c1ccc(CSc2nc3ccncc3n2Cc2ccccc2F)cc1	i	i
COC(=O)c1cccc(Nc2nn3c(=O)c4cc5c(cc4nc3s2)OCO5)c1	i	i
CCOCCCNC(=S)NCCNc1nc2ccc(C)cc2cc1C#N	i	i
O=C(O)C[C@H]1NCc2cc3ccccc3nc21	i	i
Cc1ccc(Nc2sc(C(=O)c3ccccc3)c(N)c2S(=O)(=O)c2ccccc2)cc1Cl	3.98µM	i
COc1cc(NC(=O)COC(=O)CC(C)(C)C)c(C)cc1[N+](=O)[O-]	i	i
O=C(O)[C@@H]1[C@@H](C(=O)NCc2ccccn2)[C@@H]2C=C[C@@H]1O2	i	i
CCCCc1nc(N)c(C#N)c(-c2ccco2)c1CCC	20µM	25.1µM
CC(C)[C@H](NC(=O)OCc1ccccc1)C(=O)N[C@H](C=O)Cc1ccccc1	0.032µM	0.032µM
COc1ccc(-c2nc3ccc(NS(=O)(=O)c4ccc(Cl)cc4)cc3o2)cc1	i	i
c1ccc(C2Oc3ccccc3C3CC(c4cccs4)=NN32)cc1 (stereo unspecified)	i	i
COc1cc(/C=C(\C#N)C(N)=O)cc(CSc2nc3ccccc3s2)c1O	i	i
Fc1ccc(Nc2c(-c3c[nH]c4ccccc34)nc3ccccn23)cc1	i	i
COc1ccc(-c2c(C)cc3oc(=O)cc(-c4ccccc4)c3c2C)cc1	32µM	i
COc1ccc(C(=O)N2c3ccccc3C=CC2C#N)cc1 (stereo unspecified)	i	i
Clc1cccc(-c2cc3nc4c(c(N5CCNCC5)n3n2)CCCC4)c1	25.1µM	i
Cc1cccc(Oc2nc3ccccn3c(=O)c2/C=C(\C#N)c2nc3ccccc3s2)c1C	i	i
